Experimental findings from PubChem BioAssay AID2023 (NMMLSC, 2009) are described below.

Screen size: about 320,000 compounds; about 1,100 (0.34%) were called active.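 Rule for the calls: active = GFP response vs DMSO above a set limit, about the screen mean plus 3 SD (cut at about 150% in these data); inconclusive = under 70 cell events counted for the yeast strain; inactive = the rest.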 The list comes from a sample in which actives are over-represented; it also holds similar structures and randomly drawn compounds.

This experiment can be described thus: modulators of LAP4-GFP expression in yeast, primary screen, S. cerevisiae, multiplex flow cytometry, MLPCN library (AID 2023). Conditions: 3 h, at 10 µM, stronger effect = higher value, median GFP as percent of DMSO wells. On the technique in general: A flow cytometer gives signals particle by particle.
For `O=C(COc1cccnc1[N+](=O)[O-])Nc1ccc(Cl)cc1F`, the GFP response vs DMSO was 178% (active).
As for `CCC1Sc2ccc(S(=O)(=O)CCC(=O)NCc3cccs3)cc2NC1=O` (configuration not stated), the figure is 106% (inactive); as for `O=C(Nc1ccon1)c1nc[nH]c1C(=O)NCc1ccccc1`, 94.7% (inactive); as for `Oc1c(Cl)cc(Cl)c(Cl)c1Cc1c(O)c(Cl)cc(Cl)c1Cl`, 174% (active).
As for `Nc1cc(N)nc(SCc2cccc(F)c2)n1`, the figure is 97.2% (inactive); as for `CCS(=O)(=O)c1cc([N+](=O)[O-])c(Sc2ccccc2N)s1`, 100% (inactive); as for `O=C1C=CC(=O)N1c1ccc(N2CCCCC2)cc1`, 179% (active).
As for `Cc1ccccc1OCCC(=O)OCC(=O)NCCc1ccc(S(N)(=O)=O)cc1`, the figure is 91.6% (inactive).
As for `CCc1ccccc1NC(=O)c1cc(-c2ccc3c(c2)OCO3)on1`, the GFP response vs DMSO is 93.6% (inactive).
Under `CCOc1ccc(CCNC(=O)CN2C(=O)NC3(CCc4ccccc43)C2=O)cc1OCC` (configuration not stated) stands 98.4% (inactive); under `O=C(COC(=O)c1ccccc1Br)Nc1nnc(-c2ccccc2)o1`, 115% (inactive); under `COc1cccc(CCNC(=O)c2cccc(NC(=O)C3=C(C)OCCS3)c2)c1`, 93.6% (inactive).
Take `OC(CNCCc1ccc(Cl)cc1Cl)COc1ccccc1` (configuration not stated): the GFP response vs DMSO was 93.6% (inactive).
Under `CC(C(=O)Nc1ccccc1-c1ccccc1)N1CCOCC1` (configuration not stated) stands 100% (inactive); under `Nc1c(C(=O)c2cccs2)sc2nsc(SCCN3CCCCC3)c12`, 203% (active); under `CCCc1[nH]nc2c1C(c1ccc(OC(=O)c3ccco3)cc1)C(C#N)=C(N)O2` (configuration not stated), 93.3% (inactive).
As for `COc1cc(C)c(C(C)C)cc1S(=O)(=O)n1ccnc1`, the GFP response vs DMSO is 89.6% (inactive).
As to `CC(=O)NCCC(=O)Nc1cc(S(=O)(=O)N2CCCCC2)ccc1Oc1cccc(C)c1`, the GFP response vs DMSO is 87.1% (inactive).
Under `O=c1[nH]c(CCl)nc2cc(-c3ccc(Cl)cc3)sc12` stands 163% (active).
Turning to `O=C(Nc1ccccc1C(F)(F)F)c1cc(-c2ccc(O)cc2)on1`, the GFP response vs DMSO was 151% (active).
Under `Cc1noc(C)c1S(=O)(=O)N(C)Cc1ccccc1` stands 91.9% (inactive); under `N#C/C(=C\N1CCOCC1)S(=O)(=O)c1ccc(Cl)cc1`, 113% (inactive).
